# Values without a mark were called inactive. The rule behind the calls is not given here.
# Test system: Platelet Activating Factor (PAF) (human)
# Test: PubChem AID 1788
# Conditions: MDS Pharma lead profiling panel, radioligand binding, at 10 µM, hits give high values
structure (smiles),measurement,value
CCOC(=O)N1CCC(NCCNC(=O)c2ccccc2C)CC1,inhibition,0%

# Source: PubChem BioAssay AID1788 (Vanderbilt High Throughput Screening Facility, 2009)
